# The campaign covered roughly 5,500 compounds. About 2,000 (36%) were called active. Another 18% or so got no clear call; they are omitted. Some of the results follow. Values without a mark were called inactive. No stated cut-off is given here; in the data, active means normalized growth mostly below about 0.91 (no sharp cut-off); inconclusive means no clear call, values can overlap the other calls; inactive means mostly above about 0.92.
# Experiment: chemical genetic growth profiling, strain panel (AID 1159580);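 further: tested at 20 µM; growth read once vehicle control cultures reached saturation at 30 °C; 1 = growth at the plate median or of vehicle wells; lower values mean less growth of the strain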
# Conditions: S. cerevisiae deletion strains, growth OD
compound,measurement,setting,value
COP(=S)(OC)Oc1ccc(SC)c(C)c1,normalized growth,"locus YAL013W, strain DEP1, hits give low values",1
same,normalized growth,"locus YAL021C, strain ccr4, hits give low values",1.07
same,normalized growth,"locus YAL026C, strain drs2, hits give low values",0.984
same,normalized growth,"locus YAL030W, strain snc1, hits give low values",1
same,normalized growth,"locus YBL061C, strain skt5, hits give low values",0.981
same,normalized growth,"locus YBR009C, strain hhf1, hits give low values",0.904 (active)
same,normalized growth,"locus YBR021W, strain FUR4, hits give low values",0.98
same,normalized growth,"locus YBR023C, strain chs3, hits give low values",0.973
same,normalized growth,"locus YBR171W, strain sec66, hits give low values",0.992
same,normalized growth,"locus YBR229C, strain ROT2, hits give low values",1.02
same,normalized growth,"locus YBR231C, strain swc5, hits give low values",1.03
same,normalized growth,"locus YBR279W, strain paf1, hits give low values",1.01
same,normalized growth,"locus YCL011C, strain gbp2, hits give low values",0.955
same,normalized growth,"locus YCL016C, strain dcc1, hits give low values",0.954
same,normalized growth,"locus YCL029C, strain bik1, hits give low values",0.988
same,normalized growth,"locus YCL069W, strain vba3, hits give low values",0.981
same,normalized growth,"locus YCR088W, strain abp1, hits give low values",1
same,normalized growth,"locus YDL005C, strain med2, hits give low values",1.01
same,normalized growth,"locus YDL035C, strain GPR1, hits give low values",1.01
same,normalized growth,"locus YDL040C, strain nat1, hits give low values",1
same,normalized growth,"locus YDL074C, strain BRE1, hits give low values",1.01
same,normalized growth,"locus YDL101C, strain DUN1, hits give low values",1.03
same,normalized growth,"locus YDL134C, strain PPH21, hits give low values",1.02
same,normalized growth,"locus YDL185W, strain tfp1, hits give low values",0.986
same,normalized growth,"locus YDL192W, strain arf1, hits give low values",0.989
same,normalized growth,"locus YDR001C, strain nth1, hits give low values",0.999
same,normalized growth,"locus YDR069C, strain doa4, hits give low values",1.02
same,normalized growth,"locus YDR101C, strain arx1, hits give low values",0.988
same,normalized growth,"locus YDR137W, strain rgp1, hits give low values",0.94
same,normalized growth,"locus YDR150W, strain NUM1, hits give low values",1.02
same,normalized growth,"locus YDR159W, strain sac3, hits give low values",0.919
same,normalized growth,"locus YDR162C, strain NBP2, hits give low values",1.01
same,normalized growth,"locus YDR195W, strain ref2",1.2 [resistant] (active)
same,normalized growth,"locus YDR297W, strain sur2, hits give low values",1.01
same,normalized growth,"locus YDR318W, strain mcm21, hits give low values",0.99
same,normalized growth,"locus YDR334W, strain swr1, hits give low values",1.01
same,normalized growth,"locus YDR335W, strain msn5, hits give low values",1.01
same,normalized growth,"locus YDR388W, hits give low values",0.991
same,normalized growth,"locus YDR392W, strain spt3, hits give low values",0.766
same,normalized growth,"locus YDR502C, strain sam2, hits give low values",1
same,normalized growth,"locus YEL003W, strain gim4, hits give low values",1
same,normalized growth,"locus YEL037C, strain rad23, hits give low values",1
same,normalized growth,"locus YEL061C, strain CIN8 (second series), hits give low values",1
same,normalized growth,"locus YEL061C, strain CIN8, hits give low values",1.01
same,normalized growth,"locus YER015W, strain faa2, hits give low values",0.995
same,normalized growth,"locus YER016W, strain bim1, hits give low values",0.978
same,normalized growth,"locus YER110C, hits give low values",0.986
same,normalized growth,"locus YER111C, strain swi4, hits give low values",1.01
same,normalized growth,"locus YER155C, strain BEM2 (second series), hits give low values",0.951
same,normalized growth,"locus YER155C, strain BEM2, hits give low values",1.02
same,normalized growth,"locus YER167W, strain BCK2, hits give low values",1
same,normalized growth,"locus YFR010W, strain ubp6, hits give low values",1.03
same,normalized growth,"locus YGL078C, strain dbp3, hits give low values",0.981
same,normalized growth,"locus YGL086W, strain mad1, hits give low values",0.991
same,normalized growth,"locus YGL167C, strain pmr1, hits give low values",0.993
same,normalized growth,"locus YGL173C, strain kem1, hits give low values",0.988
same,normalized growth,"locus YGL227W, strain vid30, hits give low values",1.01
same,normalized growth,"locus YGL240W, strain doc1, hits give low values",0.989
same,normalized growth,"locus YGL248W, strain PDE1, hits give low values",1.03
same,normalized growth,"locus YGL253W, strain hxk2, hits give low values",0.955
same,normalized growth,"locus YGR078C, strain PAC10, hits give low values",0.999
same,normalized growth,"locus YGR135W, strain pre9, hits give low values",0.987
same,normalized growth,"locus YGR229C, strain SMI1, hits give low values",0.984
same,normalized growth,"locus YGR252W, strain gcn5, hits give low values",0.922
same,normalized growth,"locus YHR013C, strain ard1, hits give low values",1.02
same,normalized growth,"locus YHR027C, strain rpn1, hits give low values",0.998
same,normalized growth,"locus YHR030C, strain SLT2, hits give low values",1.02
same,normalized growth,"locus YHR079C, strain IRE1 (second series), hits give low values",0.99
same,normalized growth,"locus YHR094C, strain hxt1, hits give low values",0.984
same,normalized growth,"locus YHR129C, strain ARP1, hits give low values",1.01
same,normalized growth,"locus YHR142W, strain chs7, hits give low values",0.912
same,normalized growth,"locus YHR200W, strain rpn10, hits give low values",0.977
same,normalized growth,"locus YIL066C, strain RNR3, hits give low values",1
same,normalized growth,"locus YIL073C, strain SPO22, hits give low values",0.954
same,normalized growth,"locus YIL125W, strain kgd1, hits give low values",0.996
same,normalized growth,"locus YIR030C, strain dcg1, hits give low values",0.988
same,normalized growth,"locus YJL092W, strain hpr5, hits give low values",0.992
same,normalized growth,"locus YJL095W, strain BCK1 (second series), hits give low values",0.97
same,normalized growth,"locus YJL095W, strain BCK1, hits give low values",0.983
same,normalized growth,"locus YJL115W, strain asf1, hits give low values",1.02
same,normalized growth,"locus YJL129C, strain trk1, hits give low values",0.958
same,normalized growth,"locus YJL134W, strain LCB3, hits give low values",1.02
same,normalized growth,"locus YJL154C, strain vps35, hits give low values",1.01
same,normalized growth,"locus YJL164C, strain tpk1, hits give low values",0.935
same,normalized growth,"locus YJL166W, strain qcr8, hits give low values",0.974
same,normalized growth,"locus YJL168C, strain set2, hits give low values",0.991
same,normalized growth,"locus YJL187C, strain SWE1 (second series), hits give low values",1.01
same,normalized growth,"locus YJR043C, strain POL32, hits give low values",1
